# From PubChem BioAssay
# HUVEC tox TNFa – cytotoxicity in TNFa-stimulated HUVEC, primary screen, cytotoxicity control for VCAM1 expression modulator project, imaging, Hoechst nuclei count | HUVEC TNFalpha-stimulated, Hoechst cell count | cell count reduction, % at 2 µM | actives 0.17% (n = 93,000) | AID 848, 2007;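 active = cell count reduction exceeding the screen mean by over 5 SD, scaled to untreated wells per plate, cut at about 78% in these data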;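 note: cells counted after 24 h of TNF alpha exposure following the 1 h pretreatment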
# E-sel TNF inh – E-selectin induction blockers in HUVEC – imaging, immunofluorescence, high content, primary screen; actives 0.71% (n = 120,000); AID 1246, 2008; inhibition, % at 2 µM; HUVEC TNFa-induced E-selectin immunofluorescence;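 active = inhibition above the batch mean plus 3 SD, and confirmed as a hit on visual image review, cut at about 43% in these data; inconclusive = passes the inhibition cutoff but fails visual image review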;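 note: 0% = TNF-stimulated DMSO wells and 100% = unstimulated control wells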
# NFkB transloc inh – inhibitors of IL-1B driven NFkB p65 nuclear import, primary screen, imaging, HUVEC, IL-1B stimulus, high-content imaging; HUVEC IL-1B NFkB p65 nuclear translocation imaging; inhibition, % at 2 µM; actives 0.43% (n = 94,000);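 active = inhibition above about 30% together with a positive call from visual inspection of the well image, limit read from the data; inconclusive = inhibition above a set limit but visual check negative; inactive = inhibition not above a set limit, visual check negative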;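 note: nuclear over cytoplasmic p65 intensity ratio measured by imaging; 0% = IL-1B stimulated DMSO wells and 100% = unstimulated DMSO wells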
# IL1B cytotox – cytotoxicity in IL-1B stimulated HUVEC, primary screen, cytotoxicity control for IL-1B NFkB translocation project, imaging, Hoechst nuclear count, IL-1B stimulus; actives 0.41% (n = 94,000); AID 845, 2007; HUVEC cell count loss; cell count reduction, % at 2 µM;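 active = cell count reduction more than 3 SD above the screen-wide mean, cut at about 70% in these data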;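 note: normalized per plate to untreated control cells as the no-loss baseline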
# IL1B NFkB pot – enhancers of NFkB p65 translocation in HUVEC – imaging, IL-1B stimulus, high-content imaging, primary screen. HUVEC IL-1B NFkB p65 nuclear translocation imaging. activation, % at 2 µM. actives 0.3% (n = 94,000);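 active = activation above 40%, about the mean plus 3 SD, also judged a hit on visual image review; inconclusive = activation above 40% but not a hit on visual review; inactive = activation not above 40% and no visual hit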;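 note: percent activation is computed from the nuclear over cytoplasmic p65 intensity ratio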
# VCAM1 TNFa inh – inhibitors of TNFa-induced VCAM1 expression, primary screen, imaging, HUVEC, TNFa stimulus, immunofluorescence. AID 802, 2007. inhibition, % at 2 µM. HUVEC TNFa-induced VCAM-1 immunofluorescence, high-content imaging. actives 0.48% (n = 95,000);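 active = inhibition above the batch mean plus 3 SD, with images confirmed as a hit by eye, cut at about 37% in these data; inconclusive = inhibition above that limit but hit not confirmed in images; inactive = inhibition not above that limit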;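 note: 0% = TNF-stimulated DMSO wells and 100% = unstimulated control wells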
# * marks the source's active call; other numbers are inactive results; ? = inconclusive; · = no result shown. Most compounds without a hit are left out; they make up all but 1.8% or so of the library.
SMILES,HUVEC tox TNFa,E-sel TNF inh,NFkB transloc inh,IL1B cytotox,IL1B NFkB pot,VCAM1 TNFa inh
CCc1ccc(CNC(=O)C(=O)NCCc2ccc(OC)c(OC)c2)cc1,·,·,-8,-28,8,·
Cc1cccc(NC(=O)CSc2nc3ccc(NC(=O)CSc4nnnn4-c4ccccc4)cc3s2)c1C,25,-35,-5,9,5,44*
O=C(NC1CC1)C1CC(=O)N(C2CCCCC2)C1 (centres undefined),-5,-3,-121,5,121*,7
O=C(O)CCC(NC(=O)OCc1ccccc1)C(=O)O (centres undefined),-7,3,-3,-12,3,-4
CCc1n[nH]c2c1C(=O)CC(C)(C)C2,-11,54*,-12,-18,12,6
Cc1cc(NC(=O)CCSc2nc(-c3ccco3)cc(C(F)(F)F)n2)no1,-12,9,5,15,-5,-4
O=C(O)c1cc2nc3c(c(C(F)(F)F)n2n1)CCc1ccccc1-3,74,·,-13,21,13,85*
COc1ccccc1-n1c(C)nnc1SCC(=O)Nc1cccc(C(C)=O)c1,3,-11,96*,80*,-97,22
O=C(c1ccc(Cl)cc1)n1c(NCc2ccccc2)n[nH]c1=S,·,-1,·,·,·,·
O=C(Cc1c[nH]c2ccccc12)NCc1ccccc1F,·,-3,·,·,·,·
COc1ccc(C2C3=C(Nc4ncnn42)c2ccccc2CCC3)cc1 (centres undefined),4,·,-22,-16,22,10
c1ccc(-n2c(Sc3cnccn3)nnc2-c2cccs2)cc1,9,63*,-9,2,9,-3
CC(=O)c1cccc(Nc2nc(-c3cccc([N+](=O)[O-])c3)cs2)c1,-1,-17,-8,-4,8,39*
CC1(C)C=C(c2ccc(O)cc2)CC(C)(C)N1,-22,·,45*,-44,-45,0
CCSc1nnc(NC(=O)c2cc(OC)c(OC)c(OC)c2)s1,·,0,·,·,·,·
CCOc1ccc(C(=O)OCC(=O)Nc2ccc(SC(F)F)cc2)cc1OCC,·,21,·,·,·,·
Cn1c(SCc2cc([N+](=O)[O-])cc3c2OCOC3)nnc1-c1ccccn1,·,3,·,·,·,·
CCOc1cccc(C(=O)Nc2nc(-c3ccc(S(=O)(=O)N4CCOCC4)cc3)cs2)c1,-5,0,-26,-2,26,-22
CC1=C(C(=O)OCc2ccc(C)cc2)C(c2ccc(O)c([N+](=O)[O-])c2)NC(=O)N1 (centres undefined),·,-30,·,·,·,·
N#C/C(=C\c1cccs1)C(=O)NCC1CCCO1 (centres undefined),1,-15,-2,-2,2,-13
c1ccc(-c2cc3c(ccc4nonc43)nn2)cc1,-20,8,-57,27,57*,4
COc1ccc(NC(=O)C2CCCCN2N)cc1OC (centres undefined),-15,-2,-41,-38,41*,14
Cn1c2ccccc2c2ncn(Cc3ccco3)c(=O)c21,-10,20,-15,-12,15,17
COc1ccccc1-c1cc(C(F)(F)F)nc(S(=O)(=O)CCCC(=O)N2CCCCC2C)n1 (centres undefined),-15,·,11,-34,-11,71*
Cc1ccc(/C([O-])=C(/C(=S)NCc2ccccc2)[n+]2cccc(CO)c2)cc1[N+](=O)[O-],·,73*,·,·,·,·
SMILES,HUVEC tox TNFa,E-sel TNF inh,NFkB transloc inh,IL1B cytotox,IL1B NFkB pot,VCAM1 TNFa inh
Cc1ccc2oc(Nc3nc(-c4ccccc4)cc(=O)[nH]3)nc2c1,·,100*,·,·,·,·
COc1cc(NC(=O)CN2C(=O)NC(C)(CCC(C)C)C2=O)cc(OC)c1 (centres undefined),-31,-1,4,-20,-4,6
N=c1sccn1CC(=O)Nc1cc(Cl)ccc1[N+](=O)[O-],·,-8,·,·,·,·
CCC(C)c1ccccc1OCCCCN1CCCC1 (centres undefined),·,64*,·,·,·,·
COC(=O)Nc1sccc1C(=O)Nc1sccc1C(=O)OC,-1,-10,-7,-18,7,9
O=C(OCC(=O)N1CCCC1)c1cncc(Br)c1,-8,-37,98*,88*,-98,-12
